GDH-TPI inh: inhibits GDH-TPI coupling enzymes, artifact for Mtb FBA screen; GDH-TPI coupled enzyme counterscreen, NADH absorbance; inhibition, % at 4.8 µM; 360,000 compounds, 1.2% hits; AID 588335; in the data active = inhibition above about 30%;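 note: 0% = DMSO wells and 100% = wells lacking the enzyme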
BoNT-F LC inh: BoNT F light chain protease inhibition; Multiplex microsphere protease cleavage assay, flow cytometry; inhibition, % at 10 µM; 360,000 compounds, 0.22% hits; in the data active = inhibition above about 35%, passing the limit was not always enough; inconclusive = no clear call, values can overlap the other calls; note: plate controls were buffer without enzyme for full effect and enzyme alone for no effect
Mtb FBA inh: inhibitors of M. tuberculosis fructose-bisphosphate aldolase | 360,000 compounds, 2.3% hits | P9WQA3 | purified M. tuberculosis FBA, fluorescence read-out | inhibition, % at 1 µM; in the data active = inhibition above about 27%;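 note: 0% = vehicle and 100% = reference inhibitor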
Target sequence (P9WQA3 whole entry, looked up): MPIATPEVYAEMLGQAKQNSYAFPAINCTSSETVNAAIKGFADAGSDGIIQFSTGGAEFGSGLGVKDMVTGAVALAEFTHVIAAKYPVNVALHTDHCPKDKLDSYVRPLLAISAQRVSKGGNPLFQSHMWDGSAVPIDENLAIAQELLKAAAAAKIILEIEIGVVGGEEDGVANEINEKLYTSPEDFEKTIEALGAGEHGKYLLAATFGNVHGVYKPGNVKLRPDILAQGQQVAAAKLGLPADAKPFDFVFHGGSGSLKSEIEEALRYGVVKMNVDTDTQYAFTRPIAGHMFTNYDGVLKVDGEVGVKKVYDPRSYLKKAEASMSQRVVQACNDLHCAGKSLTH
Autofluor counter: flagged as autofluorescent in microsphere protease counterscreen; compound autofluorescence counterscreen, microsphere flow cytometry; stronger effect = higher value; 360,000 compounds, 3.1% hits; fluorescence intensity (concentration not given with the values); AID 624483; in the data active = fluorescence intensity above about 16000; inconclusive = no clear call, values can overlap the other calls
BoNT A protease: BoNT A light chain protease inhibition. multiplex microsphere protease substrate cleavage, flow cytometry. inhibition, % at 10 µM. 360,000 compounds, 0.17% hits. AID 588499; note: plate controls were buffer without enzyme for full effect and enzyme alone for no effect
Anthrax LF inh2: anthrax lethal factor protease inhibition; multiplex microsphere protease cleavage assay, LF; inhibition, % at 10 µM; 360,000 compounds, 0.12% hits; AID 588501; note: plate controls were buffer without enzyme for full effect and enzyme alone for no effect
* = called active by the depositor; ? = inconclusive; . = no result shown. Compounds with a hit are over-represented: about 6.7% of the library has one in this group of screens. Cut-off read from the data, not from the text of the source, unless noted: active = inhibition above about 30%; inconclusive = no clear call, values can overlap the other calls; inactive = below that.

SMILES | GDH-TPI inh | BoNT-F LC inh | Mtb FBA inh | Autofluor counter | BoNT A protease | Anthrax LF inh2
CCCCCn1c(CN2CCN(c3cccc(Cl)c3)CC2)nc2c1c(=O)[nH]c(=O)n2C | 2 | -2 | -2 | 20547* | 0 | -8
O=C(Nc1ccc(N2CCOCC2)cc1)c1cc(-c2ccncc2)nc2ccccc12 | 12 | -21 | 1 | 4382 | -1 | -4
O=C(CSc1nc2cc(Cl)ccc2s1)NCC1CCCO1 (stereo not drawn) | 1 | -5 | 3 | 2787 | 0 | 0
COc1ccc(C(CNC(=O)c2ccc(S(=O)(=O)N3CCCC3)cc2)N2CCOCC2)cc1 (stereo not drawn) | -6 | -2 | -1 | 4264 | -1 | -7
O=C(Nc1nnc(SCc2ccc(F)cc2)s1)c1ccco1 | 41* | 0 | 1 | 2571 | 0 | 2
CC1(C)CC(=O)C=C(Nc2ccc([N+](=O)[O-])cc2)C1 | 47* | 15 | -3 | 3595 | 0 | 0
CCCc1nc2ccccc2c(NC(=O)CN(CC)CC)c1CC | 2 | 0 | -1 | 4157 | -1 | -3
CCCC(=O)NC(Oc1ccc(Cl)cc1Cl)C(Cl)(Cl)Cl (stereo not drawn) | -7 | -8 | 1 | 10874 | -1 | 0
O=C(NNC(=O)c1ccc(Cl)c(Cl)c1)c1ccncc1 | 21 | 2 | 0 | 5939 | -1 | 2
CC(C)OC(=O)c1nn2c(C(F)(F)F)cc(-c3ccco3)nc2c1Cl | -5 | 6 | 1 | 2868 | 0 | 5
Cc1ccc(NC(=O)c2cccc(N3C(=O)C4C5CCC(C5)C4C3=O)c2)c(C)c1 (stereo not drawn) | 2 | 1 | 3 | 2470 | 0 | 0
Brc1ccc(-c2ccc(CNCc3ccccn3)o2)cc1 | -15 | ? | 1 | 3512 | 3 | -7
c1ccc(Cn2nnnc2-c2ccco2)cc1 | -6 | 0 | 0 | 16264* | 0 | 2
COCCn1c(=NC(=O)CSCC(=O)NC2CCCCC2)sc2cc(OC)ccc21 | 42* | 3 | -2 | 15716 | 3 | -2
Cn1c(C(=O)N2CCC(C(=O)N3CCN(Cc4ccc5c(c4)OCO5)CC3)CC2)cc2sccc21 | 8 | -3 | -1 | 6690 | -1 | -4
C=CCn1c(C)csc1=Nc1ccc(C(C)=O)cc1 | 1 | -3 | 0 | 4678 | -1 | -2
Cc1cc(C)cc(OCC(=O)Nc2ccccc2C(=O)NCc2ccco2)c1 | -2 | -5 | -3 | 4388 | 1 | -7
C=CCNC(=S)N/N=C/c1ccc(OCc2ccccc2Cl)cc1 | 17 | -4 | -3 | 19727* | 0 | 2
CCOC(=O)c1oc2ccccc2c1CSc1nnnn1-c1ccc(OC)cc1 | 7 | 3 | 1 | 21747* | ? | 0
COc1cc(/C=C\C(=O)Nc2cc(=O)n(C)c(=O)n2C)cc(OC)c1OC | 25 | -1 | -3 | 4641 | 0 | 0
COc1ccc(-c2noc(-c3ccccc3C(=O)N3CCOCC3)n2)cc1 | 10 | 9 | -1 | 20897* | 6 | 1
Cc1noc(C)c1NC(=O)N(C)C[C@@H]1Oc2ncc(Br)cc2C(=O)N([C@@H](C)CO)C[C@@H]1C | 0 | -5 | -3 | 3424 | 0 | -1
O=c1c2c3c(sc2n(CCN2CCCCC2)c(=O)n1Cc1ccco1)CCCCC3 | 5 | -11 | -2 | 27290* | ? | -4
CCC(=O)Nc1nc2ccc([N+](=O)[O-])cc2s1 | 31* | . | 3 | . | . | .
COc1cccc(/C=N\NC(=O)c2sc(N)nc2C)c1OC | 26 | ? | 4 | 4128 | 0 | 2
SMILES | GDH-TPI inh | BoNT-F LC inh | Mtb FBA inh | Autofluor counter | BoNT A protease | Anthrax LF inh2
Cc1ccc2nc(-c3ccc(NC(=S)NC(=O)CC(C)C)cc3)sc2c1 | 7 | 9 | 5 | 6534 | 0 | 5
CCc1cc(=O)oc2cc(C)cc(OC(C)C(=O)NC(Cc3c[nH]c4ccc(O)cc34)C(=O)O)c12 (stereo not drawn) | 13 | -4 | 9 | 5432 | 0 | 4
Cc1c(C=N)c(O)n(C)c(=O)c1C#N | 32* | ? | 0 | 3437 | 1 | -13
O=C(CCSc1nc(-c2ccco2)cc(C(F)(F)F)n1)N1CCN(c2ccccc2)CC1 | 9 | -6 | -3 | 3320 | -1 | -6
C#C[C@]1(O)CC[C@H]2[C@@H]3CCC4=CC(=O)CC[C@@H]4[C@H]3CC[C@@]21C | 12 | -5 | 5 | 5748 | 0 | -3
Cc1ccc(/C=N\Nc2nc3ccc(Cl)cc3[nH]2)o1 | 45* | -11 | -1 | 4146 | -1 | -7
Brc1ccc(/C=N/Nc2nc3ccccc3o2)cc1 | -3 | -18 | 5 | 3578 | -2 | 2
C=CCN(C(=O)Nc1ccc(Cl)cc1)C1CC(=O)N(c2ccc(OC)cc2)C1=O (stereo not drawn) | 1 | 20 | -2 | 8563 | 2 | 2
Cc1c(C(=O)NCc2cccnc2)oc2ccccc12 | -11 | -3 | 0 | 23977* | -1 | -1
CCCCNc1c2c3c(cccc3n(C)c1=O)C(=O)c1ccccc1-2 | 2 | 50* | -20 | 8728 | 74* | 56*
CCCCn1c(N)c(Sc2ccccc2)c(=O)[nH]c1=O | -2 | -10 | -8 | 25818* | -8 | -6
O=C1c2ccccc2C(=O)N1CCCn1ccnc1 | 3 | ? | 3 | 3039 | 1 | 13
COP(=O)(OC)c1nc(-c2cccc3ccccc23)oc1NCc1ccccc1 | 16 | -6 | 192* | 9522 | -3 | -10
N#CCC(=O)N/N=C/c1ccc(OC2CSC2)cc1 | 3 | -3 | 3 | 3500 | 0 | 0
CCC(C)(C)NC(=O)Cn1c(-c2ccccc2)cc(C(C)=O)c1C | 7 | -2 | 1 | 2600 | 0 | 1
COC(=O)c1c(C#N)c(N)nc2c1CCC2 | 1 | 6 | 130* | 2773 | 0 | -2
CC/C(=C/c1ccccc1)c1cccc2[nH]c3c(OC)cccc3c12 | -2 | -7 | 25 | 3594 | 0 | 3
COc1ccc(OC)c(/C=C(\NC(=O)c2ccccc2)C(=O)N/N=C/c2ccc(C)s2)c1 | 49* | 5 | -3 | 7810 | 2 | 4
CCOC(=O)C1=C(Cc2ccc(OC)cc2)C(=O)c2ccccc2C1=O | 22 | -10 | -2 | 15161 | ? | -11
COc1cc(/C=N/Nc2nc3ccccc3o2)cc(OC)c1O | 31* | ? | 3 | ? | 2 | -4
Cc1cc(C(=O)CSc2nc3ccccc3[nH]2)c(C)n1CC1CCCO1 (stereo not drawn) | 5 | -10 | 1 | 17964* | -8 | -5
CNC(=O)COC(=O)c1cc2c(C)nn(-c3ccc(F)cc3)c2s1 | 6 | -3 | 8 | 16925* | -1 | -1
CCOc1ccc(N2CC(C(=O)Nc3ccc(S(=O)(=O)N4CCOCC4)cc3)CC2=O)cc1 (stereo not drawn) | 7 | -1 | 2 | 23130* | ? | 1
COc1cc2c(cc1OC)-c1cc3ccc4c(c3c[n+]1CC2)OCO4 | 35* | -21 | -1 | 4059 | 2 | 0
CCc1cccc2c(C(=O)COC(=O)c3nccnc3N)c[nH]c12 | 3 | -15 | 14 | ? | -6 | -4
COC(=O)CSc1nnc(C)n1-c1cccc(C#N)c1 | 1 | -7 | 2 | 17539* | -6 | -1
